Among the data in PubChem BioAssay (NCATS) are outcome values, retold here.

Each structure is given as a SMILES string. Results filed as inconclusive are left out. The source made the active and inactive calls. Calls come from the whole dose curve; as a rule, active = well fitted curve in the direction sought with a large enough effect; inconclusive = small, poorly fitted or top-dose-only effect, or another doubt; inactive = no such curve, though single readings can be large or run the other way.

Sequence of Calcium and integrin-binding protein 1 (Homo sapiens) (Q99828 whole entry, looked up): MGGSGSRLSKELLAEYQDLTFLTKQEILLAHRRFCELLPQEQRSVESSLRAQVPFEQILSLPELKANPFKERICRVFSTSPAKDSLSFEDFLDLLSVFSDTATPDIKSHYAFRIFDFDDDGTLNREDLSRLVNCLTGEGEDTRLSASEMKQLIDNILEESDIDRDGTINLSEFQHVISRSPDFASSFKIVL

The target in this assay is Calcium and integrin-binding protein 1 (Homo sapiens) (UniProt Q99828). Nature of the assay: Validation qHTS for Identification of Calcium Integrin Binding protein 1 (CIB1) Competitor (AID 1508618). The following applies: CIB1-GST / FITC-alphaIIb peptide fluorescence polarization; series mostly up to 114 µM. The source says:
Assay Provider: Ulhas P. Naik, PhD
Sidney Kimmel Medical College
Thomas Jefferson University, Philadelphia, PA
Primary function of platelets is to maintain hemostasis. At the site of vascular injury, platelets adhere to adhesive proteins such as collagen and von Willebrand factor. Adherent platelets are activated and generate soluble platelet agonists such as thrombin, ADP and thromboxane A2. Following exposure of circulating platelets to these agonists, results in platelet shape change, granule secretion and activation of platelet integrin alphaIIb-beta3. Ligand binding to activated integrin alphaIIb-beta3 triggers outside-in signaling, leading to platelet aggregation, stabilization of platelet plug, and clot retraction. Upon atherosclerotic plaque rupture also causes platelet plug formation, which underlies a number of cardiovascular diseases such as myocardial infraction and stroke. A number of anti-platelet drugs such as aspirin, clopidogrel, prasugrel, vorapaxar, and eptifibatide are currently available to prevent the thrombotic complications. However, these anti-platelet agents have several limitations including inherent variability in individual responses, developing resistance, and serious bleeding side effects. For these reasons they are not suitable for long-term protection. Based on the experiences with current anti-platelet drugs, it appears that the most useful therapeutic approach is to intersect the secondary responses such as integrin outside-in signaling or recruitment of platelets by TxA2 and secreted ADP. Compounds, which can largely preserve the primary hemostatic function of platelets but inhibit secondary response will be most desired therapeutic agents for treatment of cardiovascular disease.
CIB1 is a calcium integrin binding protein, which specifically interact with the alphaIIb subunit of integrin alphaIIb-beta3. Binding of CIB1 to alphaIIb regulates the outside-in signaling in platelets, which is needed for thrombus stabilization and thrombus growth. […] Therefore, we propose that discovery of a small molecule that can prevent the association of CIB1 and alphaIIb-beta3 will be a potential anti-platelet agent that can block the thrombus formation without undue effect on hemostasis.
To develop fluorescence polarization (FP) assay using fluorescently labeled alphaIIb peptide and CIB1 protein. Using FP assay characterize the binding affinity, competitive inhibition, and acceptable Z factor (0.5 to1) in order to perform the HTS to identify small molecule compound that can prevent CIB1 binding to platelet integrin alphaIIbbeta3. This assay is screened against the NCATS LOPAC library to validate the amenability of the assay to qHTS.
[1] Naik MU, Nigam A, Manrai P, et al. CIB1 deficiency results in impaired thrombosis: the potential role of CIB1 in outside-in signaling through integrin alpha IIb beta 3. J Thromb Haemost. 2009;7(11):1906-1914. doi:10.1111/j.1538-7836.2009.03581.
SEQUENCE No. (1, 2, 3, etc.); […] (e.g., Cells, Incubation, Reagent, etc.); VALUE and DESCRIPTION.
1; Reagent; 3 uL; Protein or buffer (4/3x)
2; Compound; 46 nL; Control inhibitor / compound library
3; Time; 15 min; Room temperature incubation
4; Reagent; 1 uL; Fluorescent labeled peptide (4x)
5; Time; 1000 rpm; Centrifuge
6; Time; 15 min; Room temperature incubation
7; Detection; Ex 480/ Em 540; ViewLux Fluorescence Read
NOTES (numbers refer to sequence above)
1; Protein Mixture: C1B1-GST (final concentrations of 1 uM). Buffer composition: 5 mM HEPES pH 7.4, 125 mM NaCl, 5 mM CaCl2, 0.01% Tween20.
2; Control Inhibitor: unlabeled peptide (final concentration range 17.4 nM to 572 uM). Compound Library final concentration range 18.3 nM to 114 uM.
3; Room temperature incubation.
4; Fluorescent Labeled Peptide: FITC-aIIb (final concentration of 100 nM). Sequence of alphaIIb peptide: Acetyl-[…]-FITC (purity is 95.83%).
6; Room temperature incubation.
[…]
For orientation: qHTS replaces the single test concentration by a dilution series.
Regarding `COc1cc2ncnc(Nc3cccc(Cl)c3)c2cc1OC`, the outcome was inactive.
As to `NC(=O)c1ccc2[nH]ccc2c1`, the result was inactive.
On to `CCN1CCCC1CNC(=O)c1cc(S(N)(=O)=O)ccc1OC` (stereo not given), for which the result was inactive.
As for `CCN(CC)CCn1c(=O)c(Cc2ccc(OC)cc2)nc2ccccc21`, the entry is “inactive”; as for `CC1=C(C(=O)O)N2C(=O)[C@@H](NC(=O)C(N)c3ccccc3)[C@H]2SC1` (stereo not given in full), “inactive”; as for `CC(=O)[C@H]1CC[C@H]2[C@@H]3CCC4=CC(=O)CC[C@]4(C)[C@H]3CC[C@]12C`, “inactive”.
Take `COc1cc2nc(N3CCCN(C)CC3)nc(NC3CCN(Cc4ccccc4)CC3)c2cc1OC`: the outcome was inactive.
The result for `NC(=O)c1cccc(N)c1` reads “inactive”; that for `OCc1ccc(-c2nn(Cc3ccccc3)c3ccccc23)o1`, “inactive”.
`O=C(O)C1CCCN(CCC=C(c2ccccc2)c2ccccc2)C1` (stereo not given): the outcome was inactive.
As for `CCCCS(=N)(=O)CCC(N)C(=O)O` (stereo not given), the entry is “inactive”.
Regarding `CC(C)NCC(O)c1ccc(NS(C)(=O)=O)cc1` (stereo not given), the outcome was inactive.
The result for `CC1CC2C3CCC4=CC(=O)C=C[C@]4(C)[C@@]3(F)[C@@H](O)C[C@]2(C)[C@@]1(O)C(=O)CO` (stereo not given in full) reads “inactive”; that for `N[C@@H](Cc1ccc(O)c(O)c1)C(=O)O`, “inactive”; that for `CNS(=O)(=O)CCc1ccc2[nH]cc(C3CCN(C)CC3)c2c1`, “inactive”.
